Experimental data from PubChem BioAssay (NCI).
About 83,000 compounds went through this panel and 20% of them were active in at least one assay; those are over-represented in the sample as a whole.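 The endpoint reported here, percent growth, reads 100 for growth as untreated, 0 for no net growth and -100 for all cells dead.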 Calls of active or inactive are those of the source. The calls were made as follows: active = growth percent below 10; inactive = the rest.

Tests used:
Assay in all cases: NCI-60 one-dose screen, 48 h (100 = growth as untreated, 0 = no growth, -100 = all killed)
[1] = test system: EKVX NSCLC; conditions: 10 µM unless noted
[2] = test system: SN12C renal; conditions: 10 µM unless noted
[3] = test system: UO-31 renal; conditions: 10 µM unless noted
[4] = test system: TK-10 renal; conditions: 10 µM unless noted
[5] = test system: ACHN renal; conditions: 10 µM unless noted
[6] = test system: CAKI-1 renal; conditions: 10 µM unless noted
[7] = test system: A498 renal; conditions: 10 µM unless noted
[8] = test system: MOLT-4 leukemia; conditions: 10 µM unless noted
[9] = test system: SR leukemia; conditions: 10 µM unless noted
[10] = test system: RPMI-8226 leukemia; conditions: 10 µM unless noted
[11] = test system: OVCAR-8 ovarian; conditions: 10 µM unless noted
[12] = test system: OVCAR-5 ovarian; conditions: 10 µM unless noted
[13] = test system: OVCAR-4 ovarian; conditions: 10 µM unless noted
[14] = test system: SK-OV-3 ovarian; conditions: 10 µM unless noted
[15] = test system: IGROV1 ovarian; conditions: 10 µM unless noted
[16] = test system: OVCAR-3 ovarian; conditions: 10 µM unless noted
[17] = test system: HS 578T breast; conditions: 10 µM
[18] = test system: NCI/ADR-RES ovarian; conditions: 10 µM unless noted
[19] = test system: CCRF-CEM leukemia; conditions: 10 µM unless noted
[20] = test system: SK-MEL-2 melanoma; conditions: 10 µM unless noted

Measured: growth

CCc1ccc2c(c1)N(CCO)C1=C(C(=O)OC1)C2c1cccc(Br)c1 (stereo not drawn)
active: [7] 2.81% | [16] -10.6% | [17] 3.25% | [18] 9.74%
inactive: [1] 47.4% | [2] 53.5% | [3] 34% | [4] 45.4% | [5] 47.4% | [6] 26.1% | [8] 19.3% | [9] 28.6% | [10] 24.7% | [11] 33.7% | [12] 36.4% | [13] 59.9% | [14] 28.1% | [15] 39.3%

COc1ccc([C@@H]2[C@@H](Oc3ccccc3)C(=O)N2c2cc(OC)c(OC)c(OC)c2)cc1F
inactive: [1] 34.6% | [2] 24.6% | [3] 24.4% | [4] 44.7% | [5] 21.5% | [12] 19.8% | [13] 39% | [14] 16.6% | [15] 18.5% | [17] 26% | [18] 12.2%
active: [7] -9.03% | [19] 8.73% | [8] 6.79% | [9] 5.09% | [10] 3.15% | [11] 6.55% | [16] 1.08%

CC1(C)C(N(O)C(=O)Nc2ccc(Cl)cc2)N(c2ccc(Cl)cc2)C(=O)N1CC(=O)N/N=C/C=C/c1ccc([N+](=O)[O-])o1 (stereo not drawn)
inactive: [1] 29.8% | [3] 12.8% | [6] 68% | [13] 14.9% | [14] 57.8% | [18] 95%
active: [2] -21.4% | [4] 4.58% | [5] 9.18% | [8] -21.5% | [9] -13.1% | [10] -23.7% | [11] 3.32% | [12] 6.4% | [15] -5.58% | [16] -26.8% | [17] -11.4%

Cc1ccccc1N1C(c2ccccc2)=NNC12C=CC(=O)c1c(O)cccc12 (stereo not drawn)
inactive: [1] 79.7% | [2] 62.2% | [3] 57.5% | [4] 116% | [5] 81.7% | [6] 96.9% | [7] 76.4% | [19] 119% | [9] 97% | [10] 83.8% | [11] 60.1% | [12] 83.8% | [13] 61.3% | [14] 74.4% | [15] 93.2% | [16] 60.5% | [18] 72.5%

COc1ccc(-c2n[nH]nc2-c2cc(OC)c3c(c2)OCO3)cc1
active: [20] 6.64% | [6] -2.7% | [7] -9.3% | [19] -4.86% | [8] -15.3% | [9] -30.8% | [10] 9.65% | [11] 6.23% | [14] -6.92% | [15] -17.4% | [16] -14.6% | [18] 0.386%
inactive: [3] 20.1% | [4] 47.7% | [5] 29.6% | [12] 42.7% | [13] 51.7% | [17] 15%

COc1ccc(C2C3=C(COC3=O)N(CCO)c3cc(OC)c(OC)cc32)cc1 (stereo not drawn)
inactive: [1] 86.2% | [2] 102% | [3] 90.8% | [4] 93.4% | [5] 99.8% | [6] 108% | [7] 103% | [19] 95.8% | [8] 88.2% | [9] 93.1% | [10] 96.1% | [11] 108% | [12] 104% | [13] 105% | [14] 106% | [15] 119% | [16] 109% | [17] 106% | [18] 105%

CCSc1ccc([C@@H]2[C@@H](O)C(=O)N2c2cc(OC)c(OC)c(OC)c2)cc1
inactive: [1] 52.3% | [2] 38.8% | [3] 50.5% | [4] 77.2% | [5] 32.7% | [19] 11.9% | [8] 10.8% | [9] 11.7% | [11] 16.1% | [12] 54.8% | [13] 41.7% | [14] 39.1% | [15] 32.5% | [17] 46.5%
active: [7] -10.6% | [10] 8.48% | [16] -3.92% | [18] 8.62%

CCn1c(CN2CCN(Cc3ccccc3)CC2)nc2cc(NC(=O)c3cccs3)ccc21
active: [20] -50.1% | [3] -96.7% | [4] -94.1% | [5] -79.2% | [7] -91.6% | [19] -39.2% | [8] -11.3% | [9] -9.71% | [10] -27.6% | [11] -61.8% | [12] 4.74% | [13] -51.2% | [14] -95.1% | [15] -83% | [16] -94.5% | [17] -25.3%

CC1=C(C(=O)Nc2ccc(F)cc2)C(c2ccc(C)cc2)C2=C(CC(C)(C)CC2=O)N1 (stereo not drawn)
inactive: [20] 110% | [2] 97% | [4] 109% | [5] 94.7% | [6] 69.6% | [7] 63.7% | [19] 82.8% | [8] 85% | [10] 99.2% | [11] 98.3% | [12] 93.1% | [13] 90.8% | [14] 100% | [15] 104% | [16] 92.7% | [17] 77.4% | [18] 89.9%

Cc1nc2c(-c3cnc(N)nc3)nc(N3CCOCC3)nc2n1C(C)C
active: [1] 9.04% | [3] -12.1% | [4] -33% | [5] 2.76% | [6] 0.604% | [7] -39.2% | [8] 6.75% | [9] 7% | [11] -8.95% | [12] 7.67% | [13] -3.01% | [14] -39.7% | [15] -24.7% | [18] -5.49%
inactive: [2] 12.8% | [10] 12.8% | [16] 10%

CC(C)(C)NC(=O)C(OC(=O)C1CCc2cc(F)ccc2O1)c1ccccc1Cl (stereo not drawn)
inactive: [20] 102% | [3] 72.4% | [4] 99% | [5] 99% | [7] 90.7% | [19] 92.5% | [8] 94.6% | [9] 98.4% | [10] 99% | [11] 98.3% | [12] 96.6% | [13] 94.9% | [14] 102% | [15] 92.8% | [17] 99.7% | [18] 95.5%

CCN(CC)CCC(CNc1ccnc2cc(Cl)ccc12)c1ccc(O)cc1 (stereo not drawn)
inactive: [20] 119% | [3] 77.4% | [4] 90.2% | [5] 98.5% | [7] 37.7% | [19] 46% | [8] 48.3% | [9] 47.5% | [10] 51.3% | [12] 103% | [13] 91.4% | [14] 104% | [15] 78.1% | [16] 98.7% | [18] 99.8%

Cc1cc(C)c([O-])c(CN(C)CCN(C)Cc2cc(C)cc(C)c2[O-])c1.O=C([O-])c1cccc(C(=O)[O-])n1.[Ti+4]
inactive: [1] 27.1% | [2] 27.4% | [5] 19.4% | [6] 24.6% | [11] 20.9% | [12] 22.1% | [13] 22% | [14] 34.3%
active: [3] -9.59% | [4] -20.6% | [7] -86.2% | [19] -2.1% | [8] -5% | [10] -25.9% | [15] 6.22% | [16] 9.53% | [17] 0.477% | [18] 7.88%

COc1ccc(C(=O)c2cc(C)c(OC)c(C)c2)cc1OC(=O)CCl
inactive: [1] 44.9% | [2] 31.4% | [3] 45.8% | [4] 62.6% | [5] 21.4% | [7] 44.1% | [10] 11.2% | [12] 39.6% | [13] 47.4% | [14] 20.6% | [15] 25.7% | [17] 44.4%
active: [19] 8.68% | [8] 5.7% | [9] 2.99% | [11] 6.89% | [16] -15.5% | [18] 7.11%

COc1cccc(NC(=O)c2c(-c3ccccc3)c(-c3ccccc3)n[nH]c2=O)c1
inactive: [20] 134% | [2] 96.7% | [4] 120% | [5] 94% | [6] 86.9% | [7] 96.9% | [8] 67.8% | [9] 88.3% | [10] 86.1% | [11] 103% | [12] 97.8% | [13] 86% | [14] 99.5% | [15] 105% | [16] 107%

COC(=O)C1(C)COP(=O)(NC23CC4CC(CC(C4)C2)C3)OC1 (stereo not drawn)
inactive: [1] 98.4% | [2] 113% | [3] 87.2% | [4] 96.7% | [5] 103% | [6] 103% | [7] 103% | [19] 98.2% | [8] 109% | [9] 114% | [10] 95.6% | [11] 107% | [12] 113% | [13] 97.7% | [14] 100% | [15] 106% | [16] 106% | [17] 102% | [18] 93.9%

CCc1ccc2c(c1)N(CCO)C1=C(C(=O)OC1)C2c1cccc(Cl)c1 (stereo not drawn)
active: [7] -1.08% | [16] -35.9% | [17] 7.46% | [18] 8.16%
inactive: [1] 43% | [2] 38.7% | [3] 34.9% | [4] 49.9% | [5] 42% | [6] 27.6% | [19] 10.5% | [8] 17.6% | [9] 20.2% | [10] 20.3% | [11] 27% | [12] 30.3% | [13] 63.8% | [14] 27.2% | [15] 31.2%

COc1ccc(C(=O)c2c(N)nc3n2CCCC3)cc1OC
inactive: [20] 103% | [3] 84.3% | [4] 92.8% | [5] 107% | [6] 93.9% | [7] 98.6% | [19] 99.8% | [8] 84.1% | [9] 84.3% | [10] 99.3% | [11] 95.4% | [12] 111% | [13] 107% | [14] 105% | [15] 99.4% | [16] 109% | [17] 108% | [18] 107%
